Source: PubChem BioAssay (NCI)
About 79,000 compounds went through this panel and 15% of them were active in at least one assay; those are over-represented in the sample as a whole. A number with no mark means an inactive call. Calls of active or inactive are those of the source. Rule as the data show it: active = growth inhibition above about 70%; inactive = the rest.

How the values were obtained:
[1] = NCI Yeast Anticancer Drug Screen. Data for the rad50 strain (AID 155);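 also: 0% = growth of vehicle-only cultures of the same strain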; conditions: S. cerevisiae rad50 strain growth inhibition; at 50.0 µM; active compounds read high
Procedure, shortened: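 Yeast carrying a defined DNA repair defect were exposed to test compounds, and growth was compared with vehicle-treated controls to give percent inhibition.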

[2] = NCI Yeast Anticancer Drug Screen. Data for the mec2-1 strain (AID 157); conditions: S. cerevisiae mec2-1 strain, at 50.0 µM, active compounds read high
Procedure, shortened: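 Strain: mec2-1 (DNA repair/cell cycle alteration). Compound exposure, then growth measured; inhibition expressed relative to vehicle.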

[3] = NCI Yeast Anticancer Drug Screen. Data for the sgs1 mgt1 strain (AID 161);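 also: 0% = growth of cultures given vehicle only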; conditions: S. cerevisiae sgs1 mgt1 strain, at 50.0 µM, active compounds read high
Procedure, shortened: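 Read-out: growth inhibition vs vehicle controls. Cells: mutant yeast strain deficient in DNA damage repair.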

[4] = NCI Yeast Anticancer Drug Screen. Data for the cln2 rad14 strain (AID 165);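 also: 0% = growth equal to vehicle treated cultures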; conditions: S. cerevisiae cln2 rad14 strain, at 50.0 µM, active compounds read high
Procedure, shortened: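 Compounds are applied to the cln2 rad14 yeast strain, and growth is then compared with that of vehicle-treated cultures to give inhibition.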

[5] = NCI Yeast Anticancer Drug Screen. Data for the bub3 strain (AID 167); conditions: S. cerevisiae bub3 mutant strain, at 50.0 µM, active compounds read high
Procedure, shortened: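 Compounds were applied to a genetically altered yeast strain carrying a cell-cycle control defect. Growth inhibition was scored against vehicle-treated controls.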

[6] = NCI Yeast Anticancer Drug Screen. Data for the mlh1 rad18 strain (AID 175); conditions: S. cerevisiae mlh1 rad18 strain growth inhibition; at 50.0 µM; active compounds read high
Procedure, shortened: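 Read-out is yeast growth inhibition, calculated against vehicle-only controls. The compound was applied to a strain engineered with DNA damage repair alterations.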

Row | SMILES | growth inhibition [1] | growth inhibition [2] | growth inhibition [3] | growth inhibition [4] | growth inhibition [5] | growth inhibition [6]
1 | CNC(=O)c1c(-c2ccc(F)cc2)noc1C | -6.7% | -10.5% | 25.4% | 9.05% | 17.4% | 10.1%
2 | CCCCCCCCCCCC(=O)O (tested in a mixture with another compound) | -15.7% | 7.5% | -41.6% | -39.9% | -32.6% | -13.5%
3 | O=c1c(Cl)c(N2CCCCC2)cnn1-c1ccccc1 | 20.8% | 14.2% | 16.6% | 7.6% | 14.1% | 19.4%
4 | O=C(O)c1cccc(C#Cc2ccccc2)c1 | 16.7% | 5.25% | 12.5% | -15.4% | 4.55% | 25.1%
5 | CCC1(CC)SCc2nc3ccccc3n21 | 23% | 18.2% | 58.3% | 29.3% | 58.8% | 42.3%
6 | O=C(OCC(OC(=O)c1ccccc1)C(OC(=O)c1ccccc1)C(OC(=O)c1ccccc1)c1nn[nH]n1)c1ccccc1 (stereo unspecified) | 73% (active) | 88.4% (active) | 59.4% | 86.9% (active) | 85.2% (active) | 80.5% (active)
7 | CC(O)C(C)C(N)C(=O)O (stereo unspecified) | 3.7% | 2% | -1.05% | -0.85% | -0.3% | 18.4%
8 | O=C(NCCNC(=O)c1cccc([N+](=O)[O-])c1O)c1cccc([N+](=O)[O-])c1O | 19.6% | 6.8% | -2.85% | -9% | -3.2% | 11.8%
9 | COc1cc2c(cc1OC)-c1cc3cc(OC)c(OC)cc3c(C)[n+]1CC2 (tested in a mixture with another compound) | 6.25% | 0% | 11.9% | 19.4% | 11.4% | -66.8%
10 | CC(=O)N(C)Cc1c(O)ccc2ccccc12 | -7.25% | -21.2% | -9.9% | -9.4% | -2.25% | 12.7%
11 | COc1c2occc2c(OC)c2c(=O)c(S(=O)(=O)NC(=O)Nc3ccc(Cl)cc3)coc12 | 5.7% | -11.8% | 3.65% | -55.8% | -20.3% | 2.4%
12 | Cc1cc(N)cc(C)n1 | 22.9% | 28.6% | -14.8% | 0.7% | 11.7% | 11.7%
13 | COc1ccc(C(CC(=O)c2ccccc2)SCCN2CCOCC2)cc1 (stereo unspecified) | 4.25% | 0.85% | 5.2% | -43.6% | 53.5% | 3.6%
14 | Cc1c(-c2ccc(N)cc2)c(=O)oc2cc(O)ccc12 | -8.65% | -11.1% | -2.2% | 33% | 8.1% | 8.55%
15 | S=c1cn[nH]c2ccccc12 | 16% | 40.1% | 16.9% | 7.85% | 49.6% | 37.6%
16 | Nc1ccc(CC(=O)O)cc1S(=O)(=O)O | 25.8% | -18.4% | 4% | 9.1% | 4.25% | 26.6%
17 | CC(N)(CCBr)C(=O)O (stereo unspecified) | 3.85% | 5.2% | -0.05% | -4.75% | -5.95% | -17.4%
18 | CC(C)C(O)C(C)(C)CO (stereo unspecified) | 10.7% | -15.2% | 4.75% | 2.3% | 11.1% | 32.6%
19 | C1=C(c2ccccc2)c2ccccc2/C1=N/Nc1ccccc1 | 6.4% | 6.15% | 8.1% | 2.3% | 0.6% | 5%
20 | COC(=O)c1ccc(CSc2ccccc2NC(=S)Nc2cccc(C(F)(F)F)c2)o1 | -3.65% | -20.2% | -1.15% | 4.65% | -18.4% | -7.6%
21 | Cc1cc(Cc2c(F)c(F)c(C(c3cc(C)no3)c3c(F)c(F)c(F)c(F)c3F)c(F)c2F)on1 (stereo unspecified) | -7.55% | -37.9% | 5.8% | -58.8% | -26.1% | -8.3%

Row | SMILES | growth inhibition [1] | growth inhibition [2] | growth inhibition [3] | growth inhibition [4] | growth inhibition [5] | growth inhibition [6]
22 | COc1ccc(C2Nc3cc(Cl)ccc3NC3=C2C(=O)CC(C)(C)C3)cc1 (stereo unspecified) | 52.5% | 30.9% | 41.2% | 28.6% | 40.3% | 54.3%
23 | CCOc1cc(C)c2cccc(C)c2n1 | 17.1% | -0.35% | -13.6% | 6.25% | 2% | 13.8%
24 | COc1c(Cl)c(Cl)c([N+](=O)[O-])c(Cl)c1Cl | 40.4% | 30.1% | 35.5% | 7.65% | 37.9% | 33.2%
25 | O=C1c2ccccc2C(=O)N1CC(F)(F)F | -11.9% | -4.75% | -9.5% | 8.25% | 5.6% | -12.3%
26 | NC(=NCc1ccncc1)N/N=C\c1ccnc2ccccc12 | 4.15% | 10.9% | 7.75% | -13.7% | -9.5% | 7.75%
27 | SC1c2cc(Cl)ccc2-c2c(Cl)cc(Cl)cc21 (stereo unspecified) | -2.7% | 3.35% | -6.05% | 9.1% | 10.6% | -11.8%
28 | CC(C)CN(CC(C)C)C(=O)CCl | -3.1% | -0.3% | 14.1% | -15.9% | 6% | -1.65%
29 | CCCCC(CC)CSCCOC(C)OCCSCC(CC)CCCC (stereo unspecified) | 34.3% | 2.25% | 25.6% | 39.9% | 6.6% | 27.9%
30 | C/C=C/Cc1ccccc1O | 7.1% | -3.4% | -5.05% | -6.4% | -9.2% | -1.1%
31 | COc1ccc(OC)c2cc3c(cc12)C(=O)C(C)=C(C)C3=O | 6.15% | -2.55% | 10.8% | -30% | -1.3% | 7.7%
32 | O=C1c2ccccc2C(=O)N1CC1(C(=O)O)NCCS1(=O)=O (stereo unspecified) | 3.3% | -7.5% | -22.3% | 26.8% | -48.9% | 10.1%
33 | CC(C)(OC(=O)c1ccc([N+](=O)[O-])cc1)C1CC1 | -12.1% | 1.55% | -23.6% | -28.9% | -11.1% | -24.4%
34 | NC(=O)COc1ccccc1 | -14.5% | -8.75% | -1.1% | 14.6% | -0.15% | 27.9%
35 | O=C(Nc1ccccc1F)Oc1ccc(Cl)cc1Cl | 26.8% | 14.7% | 20.5% | 26.8% | 19.4% | 13.2%
36 | C/C(=N/NC(=O)C(N)=O)C(CC(C(=O)Nc1ccccc1C)/C(C)=N\NC(=O)C(N)=O)C(=O)Nc1ccccc1C (stereo unspecified) | 0.75% | -0.6% | -8.1% | -12.2% | 8.05% | -12.6%
37 | CN(C)C=Nc1ccn(C2CC(F)C(CO)O2)c(=O)n1 (stereo unspecified) | 4.55% | 13.2% | -22.4% | -7.85% | 8.8% | 13%
38 | O=C(CCC(=O)Nc1cccc([N+](=O)[O-])c1)CC(=O)c1ccc(Cl)cc1 | -26.6% | -4% | -7.9% | -25% | -12.1% | -23.3%
39 | Clc1nc(-c2ccccc2)nc2ccccc12 | -10.1% | -17.6% | -18.2% | -29.6% | -19.8% | -7.25%
40 | COc1cc2cnc(-c3ccncc3)c(O)c2cc1OC | 30.9% | 40.6% | 37.2% | 1.9% | 36.2% | 28.6%
41 | COc1ccc(CC(=O)c2c(OC)c3c(c4c2OC(C)(C)CC4)OC(C)(C)CC3)cc1OC | 21.1% | -14.8% | 8.1% | 16.5% | 33.9% | 34.4%
